From the supplement of paper PMC6089552
Several values for one entry are separate records, joined by “and”; a condition that tells them apart may be missing. Equal values may be shown once. The whole screen tested about 3,200 compounds, of which about 300 (9.4%) showed activity. The sample holds actives, similar compounds and a random draw of the others, so the mix is not that of the screen.

Tested on: A673/TR/shEF
Experiment: cell viability (LOESS-normalised, relative to median of negative controls) (log2 ratio); higher = more viable cells (less compound effect), active = hit call of the paper (over 3 MAD below the median)
Details: treatment time: 72 h
In short: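 Doxycycline, present or absent from 24 h before compounds, was used to induce EWS-FLI1 shRNA knockdown in A673/TR/shEF Ewing sarcoma cells at 1,500 per well in 384-well plates. Cells then received library compounds at two or more concentrations, or DMSO controls, for three days. Viability was measured by CellTiter-Glo luminescence on an Envision reader, and per-plate LOESS correction, division by the negative-control median and log2 transformation followed.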

[1] = 0.25 µM, library screen: screen1, EWS-FLI1 expression: high (no doxycycline)
[2] = 0.25 µM, library screen: screen1, EWS-FLI1 expression: low (doxycycline-induced shRNA knockdown)
[3] = 2.5 µM, library screen: screen1, EWS-FLI1 expression: high (no doxycycline)
[4] = 2.5 µM, library screen: screen1, EWS-FLI1 expression: low (doxycycline-induced shRNA knockdown)
[5] = 0.25 µM, library screen: screen2, EWS-FLI1 expression: high (no doxycycline)
[6] = 0.25 µM, library screen: screen2, EWS-FLI1 expression: low (doxycycline-induced shRNA knockdown)
[7] = 2.5 µM, library screen: screen2, EWS-FLI1 expression: high (no doxycycline)
[8] = 2.5 µM, library screen: screen2, EWS-FLI1 expression: low (doxycycline-induced shRNA knockdown)
[9] = 0.025 µM, library screen: screen1, EWS-FLI1 expression: high (no doxycycline)
[10] = 0.025 µM, library screen: screen1, EWS-FLI1 expression: low (doxycycline-induced shRNA knockdown)
[11] = 25 µM, library screen: screen1, EWS-FLI1 expression: high (no doxycycline)
[12] = 25 µM, library screen: screen1, EWS-FLI1 expression: low (doxycycline-induced shRNA knockdown)

Measured: cell viability (log2)

CCC(C)C(=O)O[C@@H]1C[C@@]2(C)[C@H](c3ccoc3)OC(=O)CC23OC2(C)OC14C1(C)[C@@H](CC(=O)OC)C5(C)CC1(O)C(O)([C@@H](OC(C)=O)C43O2)[C@H]5OC(=O)C1(C)OC1C (some centres not stated)
inactive: [1] 0.0892 | [2] 0.0664 | [3] 0.0941 | [4] 0.178

O=C(O)COc1cc(Cl)c(Cl)cc1Cl
inactive: [1] 0.0712 | [2] 0.0603 | [3] 0.0828 | [4] 0.0118

c1ccc2c3c([nH]c2c1)CNCC3
inactive: [1] 0.101 | [2] 0.0693 | [3] 0.2 | [4] 0.0982

FC(F)(F)c1cccc(N2CCNCC2)c1
inactive: [1] 0.112 | [2] 0.0689 | [3] 0.176 | [4] 0.0985

CN1C2CCC1CC(OC(c1ccccc1)c1ccc(Cl)cc1)C2 (configuration not stated)
inactive: [5] 0.142 | [6] 0.124 | [7] 0.232 | [8] 0.111

CC(C)CC(NC(=O)C(Cc1ccccc1)NC(=O)CNC(=O)CNC(=O)C(N)Cc1ccc(O)cc1)C(=O)O (configuration not stated)
inactive: [1] 0.0697 | [2] 0.0904 | [3] 0.0902 | [4] 0.179

Cc1nccc2c1[nH]c1ccccc12
inactive: [1] 0.0742 | [2] 0.0176 | [5] 0.227 | [6] 0.0311 | [3] 0.126 | [4] 0.136 | [7] 0.107 | [8] 0.0839

Cc1c2ccncc2c(C)c2c1[nH]c1ccccc12
inactive: [5] 0.0843 | [6] 0.00884 | [8] -0.00745
active: [7] -0.136

c1ccc2c(c1)[nH]c1cnccc12
inactive: [1] 0.0149 | [2] -0.0111 | [3] 0.101 | [4] 0.0791

Cc1ccccc1O
inactive: [1] 0.162 | [2] 0.0964 | [3] 0.189 | [4] 0.175

COC(C)(C)CCCC(C)C/C=C/C(C)=C/C(=O)OC(C)C (configuration not stated)
inactive: [1] -0.00169 | [2] 0.0238 | [3] 0.116 | [4] 0.0204

COc1ccccc1N1CCNCC1
inactive: [1] 0.0547 | [2] 0.0205 | [5] 0.228 | [6] 0.0463 | [3] 0.105 | [4] 0.112 | [7] 0.201 | [8] 0.0929

c1ccc2c(N3CCNCC3)cccc2c1
active: [7] -0.803 | [8] -0.746
inactive: [5] 0.144 | [6] -0.113

c1ccc2nc(N3CCNCC3)ccc2c1
inactive: [1] 0.0719 | [2] 0.0592 | [5] 0.196 | [6] 0.0365 | [3] 0.0383 | [4] 0.12 | [7] 0.14 | [8] 0.00635

C[C@]12Cc3cn4c(nc3C=C1CCC1C2CC[C@@]2(C)[C@H]1CC[C@@]2(O)C#N)nc1ccccc14 (some centres not stated)
inactive: [5] 0.119 | [6] 0.112 | [7] 0.295 | [8] 0.0843

Cc1[nH]c2ccccc2c1CN(C)C
inactive: [1] 0.0738 | [2] 0.0842 | [3] 0.116 | [4] 0.138

NC(C(=O)O)c1cc(=O)[nH]o1 (configuration not stated)
inactive: [5] 0.0457 | [6] -0.00138 | [7] 0.0296 | [8] 0.048

C=C1C([C@]2(C)C(CC(=O)OC)[C@@](C)(COC(C)=O)OC(=O)C[C@@H]2OC(C)=O)[C@@H](OC=O)[C@H](OC(=O)C(OC(C)=O)C(C)CC)[C@@]2(C)[C@H](c3ccoc3)CC(=O)C12O (some centres not stated)
inactive: [1] 0.0373 | [2] -0.0517 | [3] 0.0516 | [4] -0.0237

C/C(O)=C(\C#N)C(=O)Nc1cc(Br)ccc1Br
inactive: [9] 0.198 | [10] -0.0693 | [1] 0.124 | [2] -0.0251 | [5] 0.133 | [6] 0.0965 | [4] -0.0427 | [7] 0.0403 | [8] 0.0594 | [12] -0.00927
active: [3] -0.396 | [11] -0.451

COc1cc2ccc(=O)oc2c2ccoc12
inactive: [1] 0.222 | [2] 0.132 | [3] 0.248 | [4] 0.164

CCN(CC)C(=O)NC1C=C2c3cccc4[nH]cc(c34)CC2N(C)C1 (configuration not stated)
inactive: [5] 0.194 | [6] 0.105 | [7] 0.116 | [8] 0.101

O=[N+]([O-])c1ccc(O[C@@H]2O[C@H](CO)[C@@H](O)[C@H](O)[C@H]2F)c([N+](=O)[O-])c1
inactive: [5] 0.132 | [6] 0.00815 | [7] 0.0628 | [8] 0.111

COc1c2c(cc3c1OCO3)[C@]13C=C[C@H](OC)C[C@H]1N(C2)CC3O (some centres not stated)
inactive: [1] 0.0348 | [2] 0.0745 | [3] 0.0133 | [4] 0.0521

COP(=S)(OC)SCn1nnc2ccccc2c1=O
active: 8.3 µM, library screen: screen3, EWS-FLI1 expression: high (no doxycycline) -0.267 | 25 µM, library screen: screen3, EWS-FLI1 expression: high (no doxycycline) -0.422
inactive: 0.103 µM, library screen: screen3, EWS-FLI1 expression: high (no doxycycline) -0.0814 | 0.103 µM, library screen: screen3, EWS-FLI1 expression: low (doxycycline-induced shRNA knockdown) 0.0283 | [1] -0.0615 | [2] 0.0291 | 0.308 µM, library screen: screen3, EWS-FLI1 expression: high (no doxycycline) -0.0468 | 0.308 µM, library screen: screen3, EWS-FLI1 expression: low (doxycycline-induced shRNA knockdown) 0.0348 | 0.926 µM, library screen: screen3, EWS-FLI1 expression: high (no doxycycline) -0.0952 | 0.926 µM, library screen: screen3, EWS-FLI1 expression: low (doxycycline-induced shRNA knockdown) 0.162 | [3] 0.00869 | [4] 0.101 | 2.8 µM, library screen: screen3, EWS-FLI1 expression: high (no doxycycline) -0.136 | 2.8 µM, library screen: screen3, EWS-FLI1 expression: low (doxycycline-induced shRNA knockdown) 0.125 | 8.3 µM, library screen: screen3, EWS-FLI1 expression: low (doxycycline-induced shRNA knockdown) 0.196 | 25 µM, library screen: screen3, EWS-FLI1 expression: low (doxycycline-induced shRNA knockdown) 0.00265

CNC(=O)CSP(=S)(OC)OC
inactive: [1] 0.102 | [2] 0.0684 | [3] 0.15 | [4] 0.0982

CCCN1CCc2cccc3c2[C@H]1Cc1ccc(O)c(O)c1-3
inactive: [5] 0.161 | [6] 0.0862 | [7] 0.178 | [8] 0.107

CC(C)=CCOc1c2occc2cc2ccc(=O)oc12
inactive: [1] 0.059 | [2] 0.0156 | [3] 0.0916 | [4] -0.0403

Clc1ccc(C(c2ccc(Cl)cc2)C(Cl)(Cl)Cl)cc1
inactive: [1] 0.0479 | [2] 0.0234 | [3] 0.0726 | [4] 0.147

CN(C)C(=S)SSC(=S)N(C)C
active: [1] -2.91 | [2] -2.1 | [3] -2.99 | [4] -2.02

C[C@]12CC[C@@H](O)C[C@@H]1CC[C@@H]1[C@@H]2CC[C@]2(C)[C@@H](O)CC[C@@H]12
inactive: [5] 0.0177 | [6] 0.137 | [7] 0.141 | [8] 0.0662

COS(C)(=O)=O
inactive: [1] 0.0621 | [2] 0.0487 | [3] 0.0611 | [4] -0.0183

O=P(O)(O)Cc1ccccc1
inactive: [9] 0.115 | [10] -0.0367 | [1] 0.209 | [2] -0.089
active: [3] -0.281 | [4] -0.453 | [11] -0.356 | [12] -1.06

CC12CCC3C(CC=C4CC(OS(=O)(=O)O)CCC43C)C1CCC2=O (configuration not stated)
inactive: [5] 0.0737 | [6] -0.00205 | [7] 0.0312 | [8] 0.0129

CC[C@@]1(O)C[C@H](O[C@H]2C[C@H](N(C)C)[C@H](O)[C@H](C)O2)c2c(cc3c(c2O)C(=O)c2c(O)cccc2C3=O)[C@H]1C(=O)OC
active: [3] -1.99 and -0.594 | [4] -0.405 and -0.193
inactive: [1] 0.0584 and -0.0862 | [2] -0.00295 and 0.0558

CCC1(O)CC(OC2CC(N(C)C)C(O)C(C)O2)c2c(cc3c(c2O)C(=O)c2c(O)cccc2C3=O)C1C(=O)OC (configuration not stated)
active: [7] -0.409 | [8] -0.0756 | 25 µM, library screen: screen2, EWS-FLI1 expression: high (no doxycycline) -4.23 | 25 µM, library screen: screen2, EWS-FLI1 expression: low (doxycycline-induced shRNA knockdown) -3.71
inactive: 0.025 µM, library screen: screen2, EWS-FLI1 expression: high (no doxycycline) -0.0129 | 0.025 µM, library screen: screen2, EWS-FLI1 expression: low (doxycycline-induced shRNA knockdown) 0.0193 | [5] 0.135 | [6] -0.0369

CC[C@@]1(O)C[C@H](OC2C[C@@H](N(C)C)C(O)C(C)O2)c2c(cc3c(c2O)C(=O)c2c(O)ccc(O)c2C3=O)[C@H]1C(=O)OC (some centres not stated)
active: [3] -0.221
inactive: [1] 0.0817 | [2] 0.158 | [4] 0.00788

Cc1o[nH]c(=O)c1CC(N)C(=O)O (configuration not stated)
inactive: [5] 0.115 | [6] 0.0119 | [7] 0.0854 | [8] 0.0272

COc1ccc2c3c1O[C@H]1C(=O)CC[C@@]4(O)C(C2)N(CC2CC2)CCC314 (some centres not stated)
inactive: [5] 0.143 | [6] 0.0949 | [7] -0.028 | [8] 0.00345

C[C@]12CCC3C(CC[C@H]4C[C@@H](Cl)CC[C@]34C)C1CCC2=O (some centres not stated)
inactive: [1] 0.0861 | [2] 0.0822 | [3] 0.109 | [4] 0.0908

CC1CC(Cl)CCC1C(=O)OC(C)(C)C (configuration not stated)
inactive: [1] -0.0203 | [2] 0.0889 | [3] 0.151 | [4] 0.103

Cn1c(=O)c2c(ncn2CCCl)n(C)c1=O
inactive: [1] 0.086 | [2] -0.0151 | [3] -0.000593 | [4] 0.00538

CC(=O)O[C@H]1C[C@@H](OC(C)=O)C(C)(C)C2C[C@@H](OC(C)=O)[C@]3(C)C(CC[C@@]4(C)[C@H](c5ccoc5)C[C@H]5O[C@]543)[C@]21C (some centres not stated)
inactive: [1] 0.134 | [2] 0.0408 | [3] 0.129 | [4] 0.147

C[C@@H]1O[C@H](C[N+](C)(C)C)C[C@H]1O
inactive: [5] 0.143 | [6] 0.0741 | [7] 0.116 | [8] -0.0161
